From PubChem BioAssay (NCI)
About 83,000 compounds went through this panel and 20% of them were active in at least one assay; those are over-represented in the sample as a whole.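 96-well plates, one dose, 48 hours. Percent growth reported; active if below 10.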 The source made the active and inactive calls.

Key:
Assay in all cases: NCI-60 one-dose screen, 48 h (100 = growth as untreated, 0 = no growth, -100 = all killed)
Details in all cases: 10 µM unless noted
DU-145 prostate = system: DU-145 prostate
K-562 leukemia = system: K-562 leukemia
MALME-3M melanoma = system: MALME-3M melanoma
MDA-MB-231 breast = system: MDA-MB-231 breast
RXF 393 renal = system: RXF 393 renal
SF-268 CNS = system: SF-268 CNS
SF-295 CNS = system: SF-295 CNS
SF-539 CNS = system: SF-539 CNS
UACC-257 melanoma = system: UACC-257 melanoma
M14 melanoma = system: M14 melanoma
HCT-15 colon = system: HCT-15 colon
HT29 colon = system: HT29 colon
SNB-75 CNS = system: SNB-75 CNS
U251 CNS = system: U251 CNS
PC-3 prostate = system: PC-3 prostate
SK-MEL-5 melanoma = system: SK-MEL-5 melanoma
UACC-62 melanoma = system: UACC-62 melanoma
LOX IMVI melanoma = system: LOX IMVI melanoma
SK-MEL-28 melanoma = system: SK-MEL-28 melanoma

Measured: growth

C=CN(C(=O)N1CCN(c2cc3c(cc2F)c(=O)c(C(=O)O)cn3C2CC2)CC1)c1nc(-c2ccc(C)cc2)cs1
active: RXF 393 renal 6.69% | SF-295 CNS -5.02% | HCT-15 colon 9.38% | HT29 colon 6.66% | LOX IMVI melanoma 8.56%
inactive: DU-145 prostate 24.7% | K-562 leukemia 18.5% | MALME-3M melanoma 48.2% | MDA-MB-231 breast 21.5% | SF-268 CNS 26.3% | SF-539 CNS 20.2% | UACC-257 melanoma 54.2% | M14 melanoma 31.4% | SNB-75 CNS 14.4% | U251 CNS 11.4% | PC-3 prostate 14.7% | SK-MEL-5 melanoma 26.6% | UACC-62 melanoma 29.2% | SK-MEL-28 melanoma 42.1%

CCOc1ccccc1NC(=O)CCC(=O)OC
inactive: DU-145 prostate 107% | K-562 leukemia 108% | MALME-3M melanoma 72.9% | MDA-MB-231 breast 107% | RXF 393 renal 109% | SF-268 CNS 96.9% | SF-295 CNS 104% | SF-539 CNS 97.4% | UACC-257 melanoma 123% | M14 melanoma 100% | HCT-15 colon 105% | HT29 colon 89.7% | SNB-75 CNS 75.7% | U251 CNS 105% | PC-3 prostate 93.5% | SK-MEL-5 melanoma 99.7% | UACC-62 melanoma 106% | LOX IMVI melanoma 102% | SK-MEL-28 melanoma 101%

CC(C)(C)n1cc(-c2ccnc(NCCNS(=O)(=O)c3ccc(C(F)(F)F)cc3)c2)c(-c2ccccc2)n1
inactive: DU-145 prostate 99.2% | K-562 leukemia 44.3% | MALME-3M melanoma 109% | MDA-MB-231 breast 92.1% | RXF 393 renal 87.8% | SF-268 CNS 95.3% | SF-295 CNS 83.7% | SF-539 CNS 82.2% | UACC-257 melanoma 104% | M14 melanoma 88.8% | HCT-15 colon 75.6% | HT29 colon 53.7% | SNB-75 CNS 80.9% | U251 CNS 75.4% | PC-3 prostate 65.8% | SK-MEL-5 melanoma 80.7% | UACC-62 melanoma 80.9% | LOX IMVI melanoma 93.1% | SK-MEL-28 melanoma 100%

O=C(/C=C/C12c3ccccc3C(c3ccccc31)C1C(=O)NC(=O)C12)c1cccs1 (stereo unspecified)
inactive: DU-145 prostate 13.5% | K-562 leukemia 16.8% | MALME-3M melanoma 75.6% | MDA-MB-231 breast 51.6% | RXF 393 renal 28.1% | SF-268 CNS 32.9% | SF-295 CNS 52.5% | SF-539 CNS 53.9% | UACC-257 melanoma 45.7% | M14 melanoma 48.2% | HCT-15 colon 26.3% | HT29 colon 22.6% | SNB-75 CNS 17.1% | U251 CNS 15.8% | PC-3 prostate 33.6% | SK-MEL-5 melanoma 54.8% | UACC-62 melanoma 37.2% | LOX IMVI melanoma 28.6% | SK-MEL-28 melanoma 45.8%

CCCCCCC/C=N/NC(=O)c1ccc(-n2cc(-c3ccccc3)nn2)cc1
inactive: DU-145 prostate 96.1% | K-562 leukemia 79.7% | MALME-3M melanoma 78.1% | MDA-MB-231 breast 74.3% | RXF 393 renal 83.5% | SF-268 CNS 90.1% | SF-295 CNS 87.8% | SF-539 CNS 96.5% | UACC-257 melanoma 100% | M14 melanoma 80.7% | HCT-15 colon 73.6% | HT29 colon 101% | SNB-75 CNS 86.3% | U251 CNS 98.3% | PC-3 prostate 74.8% | SK-MEL-5 melanoma 94.9% | UACC-62 melanoma 61.9% | LOX IMVI melanoma 59.5% | SK-MEL-28 melanoma 98.3%

COc1cc(-c2ccc(-c3ccc(C(=N)N)s3)s2)cc(OC)c1OC
active: K-562 leukemia -33.6% | MALME-3M melanoma -90.7% | SF-539 CNS -35.6% | M14 melanoma -53.4% | HT29 colon 4.42% | U251 CNS 1.13% | LOX IMVI melanoma -63.3% | SK-MEL-28 melanoma 7.05%
inactive: DU-145 prostate 36.2% | MDA-MB-231 breast 10% | RXF 393 renal 54.1% | SF-268 CNS 46.8% | SF-295 CNS 51% | UACC-257 melanoma 75.7% | HCT-15 colon 13.6% | SNB-75 CNS 75.5% | SK-MEL-5 melanoma 23.2% | UACC-62 melanoma 81.3%

Cc1c2ccncc2c(C)c2c1c1ccccc1n2CCCCCC(=O)O
inactive: DU-145 prostate 104% | K-562 leukemia 92.5% | MALME-3M melanoma 108% | MDA-MB-231 breast 81.2% | RXF 393 renal 93.2% | SF-268 CNS 86.6% | SF-295 CNS 95.3% | SF-539 CNS 90.2% | UACC-257 melanoma 106% | M14 melanoma 103% | HCT-15 colon 87.1% | HT29 colon 101% | SNB-75 CNS 82.8% | U251 CNS 85.8% | PC-3 prostate 86.2% | SK-MEL-5 melanoma 89.8% | UACC-62 melanoma 85.2% | LOX IMVI melanoma 74.4% | SK-MEL-28 melanoma 113%

CCOC(=O)C#Cc1c(CC(=O)OCC)nnn1[C@H]1O[C@@H](CO)[C@@H]2OC(C)(C)O[C@@H]21
active: RXF 393 renal 3.65% | HCT-15 colon -12.8%
inactive: DU-145 prostate 94.5% | K-562 leukemia 10.3% | MALME-3M melanoma 26.6% | MDA-MB-231 breast 105% | SF-268 CNS 105% | SF-295 CNS 97.4% | SF-539 CNS 75.3% | UACC-257 melanoma 62.8% | M14 melanoma 58.3% | HT29 colon 29.2% | SNB-75 CNS 76.4% | U251 CNS 96.9% | PC-3 prostate 89.4% | SK-MEL-5 melanoma 97.2% | UACC-62 melanoma 84.8% | LOX IMVI melanoma 47.3% | SK-MEL-28 melanoma 86.6%
